About 3,300 (8.5%) of roughly 39,000 compounds were called active. The sample holds actives, similar compounds and a random draw of the others, so the mix is not that of the screen.

Here are results for 18 compounds from the antibiotic and cytotoxicity screens of Wong et al. (2023).

The subject of this assay is HepG2. Kind of assay: cytotoxicity call (relative viability < 0.9). Conditions: 10 µM.
As to `C[C@H](CO)N1C[C@H](C)[C@@H](CN(C)S(=O)(=O)c2ccccc2)Oc2ccc(NS(=O)(=O)c3cn(C)cn3)cc2C1=O`, the cytotoxicity call was “inactive”. As to `C[C@H]1C[C@@H]2[C@@H](C[C@@H]1C)N[C@@H]1C(=O)NC(=O)N[C@H]1N2C[C@H](O)[C@H](O)[C@H](O)CO`, the cytotoxicity call was “inactive”.

For `O=C(O[C@@H]1O[C@@H]2COC(=O)c3cc(Oc4c(C(=O)O)cc(O)c(O)c4O)c(O)c(O)c3-c3c(cc(O)c(O)c3O)C(=O)O[C@H]2[C@H](OC(=O)c2cc(O)c(O)c(O)c2)[C@H]1OC(=O)c1cc(O)c(O)c(O)c1)c1cc(O)c(O)c(O)c1`, the cytotoxicity call is “inactive”.

Turning to `Cn1ccnc1C(=O)NCc1cnc2n1CCNCC2`, the cytotoxicity call was “inactive”. In the case of `Cn1cnc(CCNC(=O)C[C@@H]2CC[C@@H]3[C@H](COC[C@@H](O)CN3C(=O)Nc3ccc(C(F)(F)F)cc3)O2)c1`, the cytotoxicity call is “inactive”. Consider `CC(C)NCC(O)COc1cccc2[nH]ccc12` (stereo not drawn), for which the cytotoxicity call is “inactive”. As for `COCC(=O)N1[C@@H]2c3ccc(C4=CCCC4)c(=O)n3C[C@@H]2[C@@H](CO)[C@@H]1C(=O)N1CCN(C)CC1`, the entry is “inactive”; as for `Cc1ccccc1S(=O)(=O)N(C)C[C@@H]1Oc2ccc(NC(=O)Nc3ccc(Cl)c(Cl)c3)cc2CC(=O)N([C@@H](C)CO)C[C@@H]1C`, “active”.

`O=C(C[C@@H]1CC[C@H]2[C@@H](COC[C@@H](O)CN2Cc2ccccc2F)O1)N[C@@H]1CCN(Cc2ccccc2)C1`: the cytotoxicity call was “inactive”. For `COc1cc2c(cc1OC)CN(C(=O)[C@H]1[C@@H]3C(=O)O[C@@H](c4ccccc4)[C@@H](c4ccccc4)N3[C@@H](c3ccccc3OCCO)[C@]13C(=O)Nc1ccc(C#CC4=CCCCC4)cc13)CC2`, the cytotoxicity call is “inactive”. As for `C[C@@H]1CN([C@@H](C)CO)C(=O)c2cccc(NC(=O)Nc3ccc(F)cc3)c2O[C@@H]1CN(C)Cc1ccc(C(=O)Nc2ccccc2N)cc1`, the entry is “active”; as for `COc1ccc([C@H]([C@@H](O)Cc2ccccc2)N(C/C=C/[C@@H](O)c2ccccc2)[C@@H](Cc2ccccc2)C(OC)OC)cc1`, “inactive”; as for `C[C@H](CO)N1C[C@H](C)[C@H](CN(C)C(=O)Cc2ccccn2)Oc2cc(-c3ccc(C(=O)N(C)C)cc3)ccc2S1(=O)=O`, “inactive”.

Consider `C[C@@H]1CN([C@@H](C)CO)C(=O)Cc2cc(NC(=O)CCCCCC(=O)Nc3ccccc3N)ccc2O[C@@H]1CN(C)C(=O)Nc1ccc(F)cc1`, for which the cytotoxicity call was “inactive”. For `COc1cccc(-c2cccc(-c3nc(C(=O)NCC(F)(F)F)cc4c3[C@@H](CCO)N([S@](=O)C(C)(C)C)C4)c2)c1`, the cytotoxicity call is “inactive”. `C[C@@H]1CN([C@@H](C)CO)S(=O)(=O)c2ccc(C#Cc3ccc(F)cc3)cc2O[C@@H]1CN(C)S(=O)(=O)c1ccc(F)cc1`: the cytotoxicity call is “inactive”. For the compound `COC(=O)C(CC#Cc1ccc2c(c1)[C@]1(C(=O)N2)[C@H](c2ccc(OCCO)cc2)N2[C@H](c3ccccc3)[C@H](c3ccccc3)OC(=O)[C@H]2[C@@H]1C(=O)Nc1nc2ccccc2s1)C(=O)OC`, the cytotoxicity call is “inactive”.

As to `C[C@@H]1CN([C@@H](C)CO)C(=O)c2cc(NC(=O)NC3CCCCC3)ccc2O[C@@H](C)CCCCO[C@@H]1CN(C)Cc1ccc2c(c1)OCO2`, the cytotoxicity call was “inactive”.
